Shown is part of a subset that was picked to be rich in hits.
S aureus helic – S. aureus DNA helicase inhibition; inhibition, % (no concentration beside the values); AID 485395; 0.05% of 120,000 active; purified S. aureus helicase, fluorescence unwinding assay; in the data active = inhibition above about 25%, passing the limit was not always enough;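 note: 0% = mean of negative control wells and 100% = mean of positive control wells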
Sa growth inh – inhibitors of Staphylococcus aureus growth at 42 °C | S. aureus RN4220 growth, OD600, 20 h; stronger effect = lower value | relative growth, % (no concentration beside the values) | 0.53% of 170,000 active | AID 720641;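 active = relative growth at most 50% at the other temperature and 20+ points below 30 °C, or under 10% at both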
Starred values were filed as active, the others as inactive; . = not tested or not shown; ! = a repeat was not active.

SMILES	S aureus helic	Sa growth inh
Cc1ccc2c(CN3CCN(C(=O)C4Cc5ccccc5CN4S(C)(=O)=O)CC3)cc(=O)oc2c1 (stereo not drawn)	-21	113
COC(=O)c1ccccc1N=Cc1sc(=S)[nH]c1O	-23	102
Cc1oc2c(c1C(=O)NCCc1ccccc1)C(=O)c1ccccc1C2=O	4	15
CN1C(=O)CC(=O)N(C)c2cc(S(=O)(=O)N(C)Cc3ccccc3)ccc21	.	-1.7*
O=C(OCC(=O)c1c[nH]c2ccccc12)c1ccc(N2CCCC2=O)cc1	-18	95
Cn1cc(/C=C(/C#N)c2ccc(C(=O)O)cc2)c2ccccc21	-21	79
COc1ccccc1C(=O)Nc1nc2ccccc2n1CCOc1ccccc1	6	1.0*
c1cc2cc(C3=NCCN3)ccc2cc1C1=NCCN1	46*	100
O=C1OC2(O)c3ccccc3C(=O)N2c2ccccc21 (stereo not drawn)	-21	87
COc1ccc(-c2cc(C(F)(F)F)nc(NCc3ccccc3)n2)cc1	.	98
Cc1nnc(Oc2ccccc2C#N)c2ccccc12	-5	101
Cn1c(C2CC(=O)N(c3cccc4ccccc34)C2)nc2ccccc21 (stereo not drawn)	6	0.4*
CO[C@H]1/C=C/O[C@@]2(C)Oc3c(C)c(O)c4c(O)c(c5c(nc6cc(C)ccn65)c4c3C2=O)NC(=O)/C(C)=C\C=C\[C@H](C)[C@H](O)[C@@H](C)C(O)[C@@H](C)[C@H](OC(C)=O)[C@@H]1C (stereo partly drawn)	.	-0.8*
OCC1CCCN(c2ncc(C(F)(F)F)cc2Cl)C1 (stereo not drawn)	4	75
CC(N)c1ccc(-c2ccccc2)cc1 (stereo not drawn)	-11	96
Cc1n[nH]c(C)c1CCCOc1ccccc1	-2	8.3*
CN1CC2(C)CN(C(=O)c3ccccc3Cl)CC(C)(C1)C2	-3	94
CCCSC(=S)c1c(C)[nH]n(-c2ccc(C)cc2)c1=O	.	123
COc1ccc(OCC2Cn3c(nc4c3c(=O)n(C)c(=O)n4C)O2)cc1 (stereo not drawn)	16	113
O=C(O)CCc1n[nH]c2c1CCCC2	-2	73
COc1cc2c(cc1OC)C(c1ccccc1)N(C(=O)CSc1nnc(-c3c[nH]c4ccccc34)o1)CC2 (stereo not drawn)	6	104
Clc1cc2c(c3ncccc13)OCN(CCC1=CCCCC1)C2	11	0.1*
Oc1c(C(Nc2ccccn2)c2ccccc2F)ccc2cccnc12 (stereo not drawn)	.	17
CCOc1ccc2c(c1)s/c(=N\C(=S)NC(=O)CN1C(=O)CCC1=O)n2C	19	109
CO[C@H]1C=CO[C@@]2(C)Oc3c(C)c(O)c4c(O)c(c5c(c4c3C2=O)NC2(CCN(CC(C)C)CC2)N=5)=NC(=O)C(C)=CC=C[C@H](C)[C@H](O)[C@@H](C)[C@@H](O)[C@@H](C)[C@H](OC(C)=O)[C@@H]1C	.	0.6*
SMILES	S aureus helic	Sa growth inh
CCN1CCCC1CNCC(=O)Nc1ccc(C)c(Br)c1 (stereo not drawn)	0	98
CCN1CCN(Cc2cc(Cl)c3cccnc3c2O)CC1	27	74
CCn1c(=O)c(=O)[nH]c2cc(C(=O)NCc3cccs3)ccc21	3	87
Cc1ccc(NC(=O)C(NC(=O)c2ccccc2)C(C)C)cc1 (stereo not drawn)	0	108
CCc1oc2ccccc2c1C(=O)CCN1CCCCC1	15	41*
CN(C)c1ccc(C(=C2C=CC(=[N+](C)C)C=C2)c2ccc(N(C)C)cc2)cc1	.	171
O=C(OCc1ccc(F)cc1)c1cc(-c2ccco2)nc2ccccc12	1	6.6*
CN1CCCN(C(=O)c2ccc(Oc3ccccc3)cc2)CC1	13	103
CC[C@H]1OC(=O)[C@H](C)[C@@H](O[C@H]2C[C@@](C)(OC)[C@@H](O)[C@H](C)O2)[C@H](C)[C@@H](O[C@@H]2O[C@H](C)C[C@H](N(C)C)[C@H]2O)[C@](C)(O)C[C@@H](C)/C(=N\OCOCCOC)[C@H](C)[C@@H](O)[C@]1(C)O	.	0.1*
Cc1nc2ccc(NS(=O)(=O)c3ccccc3Cl)cc2o1	.	84
O=c1[nH]c(=O)n(C2CCCO2)cc1F (stereo not drawn)	-14	6.6*!
O=C(CSc1nncn1-c1ccccc1)CSc1nncn1-c1ccccc1	19	97
Cc1cc(=O)n(-c2nc3ccccc3[nH]2)[nH]1	7	8.3*!
Cc1ccc(S(=O)(=O)NC2CCCCC2n2cc(-c3ccccc3)nn2)cc1 (stereo not drawn)	7	106
CSc1nnc(COc2cccc(C)c2)n1C	5	127
Cc1ccc2c(c1)N(CCO)/C(=C/c1sc3ccccc3[n+]1C)S2	19	-1.4*
CN(CC(=O)NCc1ccco1)C(=O)c1ccc(-c2ccc(Cl)cc2)s1	-3	121
C=CCN(CC=C)Cn1nc(-c2c[nH]c3ccccc23)oc1=S	-7	43*
Cc1ccc(-c2nc(CS(=O)CC(=O)Nc3ccc(F)cc3C)c(C)o2)cc1 (stereo not drawn)	.	103
Cc1cc2nc3ccc(=[N+](C)C)cc-3sc2cc1N	132*	209
NC(=O)/C=C/C(=O)Nc1ccc2c(c1)OCO2	12	135
O=C(O)c1nccnc1C(=O)N1CCN(C(c2ccccc2)c2ccccc2)CC1	-4	108
Cc1ccc(C(C)C)c(OCCCCn2ccnc2)c1	4	-0.7*
C=CCc1cccc(Cl)c1OCCNCc1ccco1	8	94
CCN(CC)C(=O)c1csc(Nc2ccc(OC)cc2)n1	-2	110
SMILES	S aureus helic	Sa growth inh
O=C1NC(=O)/C(=C\C=C\c2ccccc2)S1	7	.
CN(C)c1ccc(O)c2c1C[C@H]1C[C@H]3[C@H](N(C)C)C(=O)C(C(N)=O)=C(O)[C@@]3(O)C(=O)C1=C2O	.	-0.4*
Cc1ccc(C)c(NC(=O)c2ccco2)c1	0	112
CCc1cccc(Nc2ncnc3c2nc2n3CCCCC2)c1	-11	100
Cc1ccc(SC(C)C(=O)NC(C)(C)C)cc1 (stereo not drawn)	7	130
Oc1cccc2ccc(Nc3ccccn3)nc12	11	77
Cc1ccc(S(=O)(=O)NC2CC2)cc1C(N)=O	-11	96
CC[n+]1c(C)sc2cc(SC)c(OC)cc21	10	1.8*
COc1cccc(C2c3c(C)nn(C)c3NC(=O)C2NC(=O)c2ccccc2)c1 (stereo not drawn)	-1	80
CCOc1cccc(C(=O)Oc2cccc3ccc(C)nc23)c1	6	80
N#CCC(=O)Nc1ccc(S(N)(=O)=O)cc1	24	98
CC1CCN(Cn2nc(-c3ccc4c(c3)OCO4)oc2=S)CC1	-7	42*
Clc1nc2ccc3nsnc3c2nc1Cl	18	94
CC(=O)Oc1ccccc1C(=O)Nc1ccc(OC(F)F)cc1	-19	4.2*
CC(C)(C)c1ccc(Cn2c(=N)n(CC(=O)c3ccco3)c3ccccc32)cc1	-42	-0.6*
Clc1cccc(Cc2nnc(-c3ccccc3)o2)c1	11	75
Cc1onc(-c2ccccc2)c1C(=O)NC1CCCCC1NC(=O)c1c(-c2ccccc2)noc1C (stereo not drawn)	-18	100
Cc1cc(Nc2ccc(Cl)cc2C)nc(-n2nc(C)cc2C)n1	.	18
O=C1/C(=C/c2cccnc2)CCCC/C1=C\c1cccnc1	-16	.
CC1CN(CC(=O)Nc2ccc(C#N)cc2)CC(C)O1 (stereo not drawn)	-3	85
CCN1CCN(C(=O)NC(C(=O)NC2C(=O)N3C(C(=O)O)=C(CSc4nnnn4C)CSC23)c2ccc(O)cc2)C(=O)C1=O (stereo not drawn)	.	-1.3*
O=c1c2cc(-c3ccccc3)sc2[nH]c(=S)n1Cc1ccco1	-8	31
Cc1cc(C)nc(NC(=O)COc2ccc(Br)cc2)n1	7	86
O=S(=O)(c1ccccc1)c1nc(-c2cccs2)oc1N1CCCCC1	.	106
O=C(O)c1ccccc1SCc1cc(=O)n2nc(-c3ccco3)sc2n1	0	86
SMILES	S aureus helic	Sa growth inh
CC1(C)S[C@@H]2[C@H](NC(=O)C(C(=O)O)c3ccccc3)C(=O)N2[C@H]1C(=O)O (stereo partly drawn)	.	0.0*
CCc1cc(=O)oc2c(O)c(O)ccc12	11	102
CSc1nnc(-c2ccc(C(C)(C)C)cc2)n1Cc1ccco1	.	85
CCOC(=O)c1ccc(NC(=O)c2nc(S(=O)(=O)Cc3ccccc3)ncc2Cl)cc1	.	100
CC(NC1=NCCN1)C(=O)O (stereo not drawn)	16	99
Nc1cc(=O)[nH]c2nnc(SCc3ccccc3)n12	2	109

Screens from PubChem.
